This note sets out measurements from PubChem BioAssay AID779 (Sanford-Burnham Center for Chemical Genomics, 2007).

Values without a mark were called inactive. How the calls were made is not given here.

The experiment in a line: placental alkaline phosphatase inhibitors, dose response, counter-screen, biochemical, colorimetric (AID 779). The note with it: PLAP counter-screen, colorimetric OD read-out. In general terms: A counterscreen serves to expose hits that act by an unwanted route or on another target.
The term IC50 denotes the midpoint of a concentration-inhibition curve. `CN1/C(=C\C=C\C2=[N+](C)c3ccc4ccccc4c3C2(C)C)C(C)(C)c2ccccc21`: the IC50 was greater than 50 µM.

For the compound `Cc1cc(C=C2C(=O)N(C)C(=S)N(C)C2=O)c(C)n1C1CCCCC1`, the IC50 is greater than 50 µM.

For the compound `CC(=O)OC1(c2ccc(C)cc2)CN2CCC1c1ccccc12` (stereo not given), the IC50 was greater than 50 µM.

On to `CCCCOP(=O)(OCCCC)/C(C#N)=C(/C)O`, for which the IC50 is greater than 50 µM.

As for `COc1ccc(C(=O)CN2CCOCC2)cc1F`, the IC50 was greater than 50 µM.
